Test results reported in the supplement of paper PMC12669032.
A number with no mark means an inactive call.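 The calls were made as follows: active = AUC reduced over 20% with Padj below 0.05 in at least 2 of 3 replicates; inactive = otherwise.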

Legend:
Test in all cases: growth AUC relative to DMSO control (median of replicates) (fraction); higher = more growth (less inhibition), active = hit call of the paper
Settings in all cases: 20 µM; 24 h
Akkermansia muciniphila = system: Akkermansia muciniphila
In short: (§1)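 Each value is the median of three biological replicates, grown on separate days, of a gut bacterial monoculture incubated anaerobically at 37 °C in mGAM with 20 µM compound (1% DMSO). Cultures started at OD600 0.05 and were read at OD600 hourly for 24 h, with the minimum OD set to 0. Area under the growth curve was normalised to the plate median of solvent-only wells, or to row and column medians on the industrial chemical plate.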

Bacteroides caccae = system: Bacteroides caccae
In short: as §1

Bacteroides clarus = system: Bacteroides clarus
In short: as §1

Bacteroides dorei = system: Bacteroides dorei
In short: as §1

Bacteroides stercoris = system: Bacteroides stercoris
In short: as §1

[1] = system: Bacteroides thetaiotaomicron
In short: as §1

Bacteroides uniformis = system: Bacteroides uniformis
In short: as §1

[2] = system: Bifidobacterium longum subsp. longum
In short: as §1

Clostridium difficile = system: Clostridium difficile
In short: as §1

Collinsella aerofaciens = system: Collinsella aerofaciens
In short: as §1

Coprococcus comes = system: Coprococcus comes
In short: as §1

Escherichia coli ED1a = system: Escherichia coli ED1a
In short: as §1

Escherichia coli IAI1 = system: Escherichia coli IAI1
In short: as §1

Eubacterium rectale = system: Eubacterium rectale
In short: as §1

[3] = system: Fusobacterium nucleatum subsp. animalis
In short: as §1

Lactobacillus gasseri = system: Lactobacillus gasseri
In short: as §1

Lactobacillus paracasei = system: Lactobacillus paracasei
In short: as §1

Odoribacter splanchnicus = system: Odoribacter splanchnicus
In short: as §1

[4] = system: Parabacteroides distasonis
In short: as §1

Parabacteroides merdae = system: Parabacteroides merdae
In short: as §1

Structure (SMILES)	growth AUC (Akkermansia muciniphila)	growth AUC (Bacteroides caccae)	growth AUC (Bacteroides clarus)	growth AUC (Bacteroides dorei)	growth AUC (Bacteroides stercoris)	growth AUC [1]	growth AUC (Bacteroides uniformis)	growth AUC [2]	growth AUC (Clostridium difficile)	growth AUC (Collinsella aerofaciens)	growth AUC (Coprococcus comes)	growth AUC (Escherichia coli ED1a)	growth AUC (Escherichia coli IAI1)	growth AUC (Eubacterium rectale)	growth AUC [3]	growth AUC (Lactobacillus gasseri)	growth AUC (Lactobacillus paracasei)	growth AUC (Odoribacter splanchnicus)	growth AUC [4]	growth AUC (Parabacteroides merdae)
Oc1ccccc1-c1ccccc1	1.03	1.04	1.03	1.02	1.04	1.01	1.01	0.965	1.04	1.01	1	1.02	1.05	0.984	0.988	1.08	0.923	1.03	0.976	1.04
CCCN(CCC)C(=O)SCc1ccccc1	1.04	0.994	0.996	0.976	1.13	0.972	0.985	0.967	0.987	0.998	1.01	1.01	0.985	1.09	1.01	1.02	0.963	1.08	0.89	0.998
CCN(C(=O)n1nnn(-c2ccccc2Cl)c1=O)C1CCCCC1	0.87	0.84	0.508 (active)	0.513 (active)	0.118 (active)	0.107 (active)	0.0622 (active)	0.988	0.992	0.925	0.942	0.969	0.989	0.956	1.01	1.01	0.827	0.97	0.682 (active)	0.411 (active)
CCOP(=S)(OCC)SCSP(=S)(OCC)OCC	0.958	1	0.949	0.974	1.04	1.01	0.981	1.03	0.995	0.996	0.997	0.983	1.01	0.954	1.04	0.988	1.07	1.01	1	0.997
CNC(=O)/C(=N\OC)c1ccccc1Oc1ccccc1	0.873	0.981	0.959	0.97	0.953	1.02	0.998	0.987	1.01	1.03	1.01	1.01	1	0.963	0.974	1.05	0.986	0.961	1.02	0.99
S=C1NCCN1	1.05	0.998	0.998	1.06	1.13	1.01	1.03	0.947	1.05	1.02	1.02	1.01	1.01	1.04	1.08	1.02	0.923	1.04	1.05	1.04
Cc1cc(Cl)ccc1OCC(=O)O.O.[Na]	1.25	0.981	1.01	0.921	1.02	1.05	0.993	1.05	1.02	0.98	1	1.01	1	1.15	1.07	0.864	0.994	1.03	0.95	1.04
O=[N+]([O-])c1ccc(O)c([N+](=O)[O-])c1	1.07	0.987	0.939	0.98	0.867	0.889	0.946	1	0.973	0.992	0.904	0.998	0.998	1.02	0.927	1.06	0.97	0.673	0.948	0.985
CCCOC(=O)c1ccccc1C(=O)OCCC	1.16	1.04	1.03	0.983	1.18	0.992	0.989	1.05	0.999	1.01	1.11	1.02	1.05	1.1	1.15	0.999	1.09	0.698	0.953	0.993
O=c1oc2ccccc2c(O)c1C1CC(c2ccc(-c3ccccc3)cc2)Cc2ccccc21 (stereo not given)	0.831	0.895	0.66 (active)	0.904	0.00795 (active)	0.76 (active)	0.858	0.886	0.803	0.975	0.946	1	0.959	0.502	1.02	0.574	0.887	0.959	0.0292 (active)	0.0278 (active)
CC(C)N1C(=O)c2ccccc2NS1(=O)=O	1.21	0.999	0.999	0.946	1	1.01	0.977	1.06	0.98	0.967	1.05	0.972	0.97	1.1	1.01	0.945	0.932	0.992	0.787	1.02
O=C(NC(=O)c1c(F)cccc1F)Nc1cc(Cl)c(OC(F)(F)C(F)C(F)(F)F)cc1Cl (stereo not given)	0.997	0.981	0.982	1.02	1.01	0.99	0.962	0.981	1.04	0.94	0.919	0.996	1	1.01	1.01	0.989	0.976	0.993	0.964	0.988
COC[C@H](C)N(C(=O)CCl)c1c(C)csc1C	1.08	1	0.983	0.951	0.95	1	0.981	1.04	0.976	1	1	0.985	0.981	1.17	0.988	0.922	0.95	0.976	0.963	0.956
C=CCOC(=O)C(C)(C)OC(=O)c1cc(-n2c(=O)cc(C(F)(F)F)n(C)c2=O)ccc1Cl	1.14	0.949	1.01	0.969	1.09	0.974	0.975	0.96	0.964	0.961	1	0.998	1.02	1.05	1.09	0.871	1.01	0.913	0.811	0.962
CCOc1nc(NC)nc(NC(=O)NS(=O)(=O)c2ccccc2C(=O)OC)n1	0.947	1.01	1.01	1.02	0.97	0.988	0.998	0.967	0.979	0.992	0.996	1.02	1.02	0.974	1.04	1.23	1.04	1.04	1.05	1.03
NCCO.O=C(O)c1nc(Cl)ccc1Cl	1.02	1.01	1.04	0.987	1.02	1.04	1	1.04	1	1.02	1.05	1.01	1.01	0.912	1.04	0.979	1.02	1.02	1.02	1.01
